Data published in the supplement of paper PMC3334620.
The full ranking holds about 33,000 sequences; the median of “E-score (-0.5 to 0.5)” is about -0.017, and the highest 2% start at about 0.3. The entries come from a sample that favours the highest values as a whole.

These sequences were tested against T1, Sut1 (UniProt P53032) (assay: PBM E-score (8-mer binding enrichment) (E-score (-0.5 to 0.5)); higher = stronger / more preferred TF binding). Details: protein concentration: 200 nM; construct: GST-full length.
T1 sequence: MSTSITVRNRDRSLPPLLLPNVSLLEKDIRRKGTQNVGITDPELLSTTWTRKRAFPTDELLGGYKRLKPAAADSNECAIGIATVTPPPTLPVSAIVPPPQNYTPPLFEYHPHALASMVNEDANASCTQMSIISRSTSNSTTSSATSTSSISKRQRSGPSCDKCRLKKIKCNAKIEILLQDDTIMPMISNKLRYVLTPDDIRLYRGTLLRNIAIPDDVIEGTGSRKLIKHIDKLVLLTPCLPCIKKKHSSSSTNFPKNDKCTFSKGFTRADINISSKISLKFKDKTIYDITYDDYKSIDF
In short: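 Yeast transcription factors carrying a GST tag, as full-length proteins or DNA-binding domains, were produced by PURExpress in vitro transcription/translation. About 100-200 nM protein was applied to universal all-10-mer Agilent arrays, double-stranded by primer extension on fresh or once-stripped slides. Bound protein was detected with fluorescent anti-GST, and scans were normalised with masliner. The Universal PBM Analysis Suite gave each ungapped eight-base word, pooled with its reverse complement, an E-score, a modified Wilcoxon-Mann-Whitney statistic.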
With CTGTAATA the “PBM E-score” value was 0.218. In the case of CTGCTATC, the “PBM E-score” value is reported as 0.134. For CTGAGCTC, the “PBM E-score” value was 0.119. In the case of GGAAATAA, the “PBM E-score” value is reported as 0.24. With AAAATGAC the “PBM E-score” value was 0.157. For CAATCAGG, the “PBM E-score” value was -0.167. With GCTCGCAA the “PBM E-score” value was -0.101. For CTTACTCC, the “PBM E-score” value was 0.365. For TTTGAAAA, the “PBM E-score” value was 0.31. With AGTCTCCG the “PBM E-score” value was 0.316. For AAGCCATC, the “PBM E-score” value was 0.0153. In the case of CTCCGGAA, the “PBM E-score” value is reported as 0.442. For AAATAATG, the “PBM E-score” value was 0.297. In the case of AAATTAAC, the “PBM E-score” value is reported as 0.236. With ATCAAGAT the “PBM E-score” value was 0.158. In the case of CAATTTTA, the “PBM E-score” value is reported as 0.234. With AAATAATC the “PBM E-score” value was 0.235. In the case of ATTAGATC, the “PBM E-score” value is reported as 0.0421. With GCGACCGC the “PBM E-score” value was -0.23. For CAAGTCAG, the “PBM E-score” value was -0.0539. In the case of TGAGTTAA, the “PBM E-score” value is reported as -0.00085. In the case of ATCTCCCC, the “PBM E-score” value is reported as -0.285. In the case of AAGACTTC, the “PBM E-score” value is reported as -0.196. For AACAAATA, the “PBM E-score” value was 0.201. For AACGGAAT, the “PBM E-score” value was 0.294. With GATTCGGC the “PBM E-score” value was 0.0544. With CGTTGCGC the “PBM E-score” value was -0.153. In the case of AATGTCCG, the “PBM E-score” value is reported as 0.447. AAAGTTCA was tested, and the “PBM E-score” value was -0.00163. For AGAAATGC, the “PBM E-score” value was 0.048. With CAGGCTCA the “PBM E-score” value was -0.214. In the case of AGAGTCTG, the “PBM E-score” value is reported as -0.236. With AAACGCGC the “PBM E-score” value was -0.123. In the case of GTGGCAGA, the “PBM E-score” value is reported as -0.253. For AGGGGCCC, the “PBM E-score” value was -0.217. ATCTGAGC was tested, and the “PBM E-score” value was 0.113. For AACATGGG, the “PBM E-score” value was -0.00269. With GATTCGGA the “PBM E-score” value was 0.385. For GACTTATA, the “PBM E-score” value was 0.326. CAGCTTGG was tested, and the “PBM E-score” value was 0.0282. In the case of AGCAAATG, the “PBM E-score” value is reported as -0.0134. ATACAAAA was tested, and the “PBM E-score” value was 0.288. In the case of GAAAAATA, the “PBM E-score” value is reported as 0.306. For ATTTCGAG, the “PBM E-score” value was 0.164. AAATTCCG was tested, and the “PBM E-score” value was 0.337. With GAATATTA the “PBM E-score” value was 0.255. In the case of CCCTCGAC, the “PBM E-score” value is reported as -0.327. For CTCTCCGC, the “PBM E-score” value was 0.18. CGTCCGAG was tested, and the “PBM E-score” value was 0.149. With GTCGGAGA the “PBM E-score” value was 0.325. ACCCTGGG was tested, and the “PBM E-score” value was -0.279. GTATAAGA was tested, and the “PBM E-score” value was 0.103. CCGTCCGA was tested, and the “PBM E-score” value was 0.0411. GGAGTAGA was tested, and the “PBM E-score” value was 0.318. For TAATGAAA, the “PBM E-score” value was 0.154. GCACCCAC was tested, and the “PBM E-score” value was -0.155. For CCGATAAC, the “PBM E-score” value was 0.18. With GTAAACGA the “PBM E-score” value was -0.0179. CCTCGGCG was tested, and the “PBM E-score” value was -0.0382. For AGGAAAGG, the “PBM E-score” value was -0.294. CACGGAGG was tested, and the “PBM E-score” value was 0.0312. For ATTCCGGG, the “PBM E-score” value was 0.295. CCCCCGAG was tested, and the “PBM E-score” value was -0.343. In the case of GAAGCTCC, the “PBM E-score” value is reported as 0.35. CGGATGCA was tested, and the “PBM E-score” value was -0.0215. ATTCCAAA was tested, and the “PBM E-score” value was 0.0401. With GCCTGGAC the “PBM E-score” value was -0.336. For ATTCTATA, the “PBM E-score” value was 0.16. With GACTATGC the “PBM E-score” value was 0.0066. With TATACGCA the “PBM E-score” value was 0.0114. With AGGGCTGA the “PBM E-score” value was -0.161. CATGAGCC was tested, and the “PBM E-score” value was -0.195. AAGGCTAA was tested, and the “PBM E-score” value was 0.0404. TGCCGGAA was tested, and the “PBM E-score” value was 0.188. ACGGAGCG was tested, and the “PBM E-score” value was 0.2. CCCCCGGG was tested, and the “PBM E-score” value was -0.174. CATGGGTC was tested, and the “PBM E-score” value was -0.185. For GGTCCAAA, the “PBM E-score” value was -0.168. In the case of TAACTGCA, the “PBM E-score” value is reported as 0.0867. For AGTCCTGC, the “PBM E-score” value was -0.19. With GCCCAGCC the “PBM E-score” value was -0.184. For CAAATTAA, the “PBM E-score” value was 0.189. With ATTACTTA the “PBM E-score” value was 0.327. In the case of GGCGGAGA, the “PBM E-score” value is reported as 0.23. In the case of GGACTTAC, the “PBM E-score” value is reported as 0.352. For AACAATAC, the “PBM E-score” value was 0.0474. CTATATAC was tested, and the “PBM E-score” value was 0.287. For GAATTTAC, the “PBM E-score” value was 0.0497. GAATCGGC was tested, and the “PBM E-score” value was 0.0753. For ATCGGAGC, the “PBM E-score” value was 0.358. In the case of ACTCCGTA, the “PBM E-score” value is reported as 0.478. For TGCGCAAA, the “PBM E-score” value was 0.0678. For CCCGAAAA, the “PBM E-score” value was 0.177. In the case of AGACGGAT, the “PBM E-score” value is reported as 0.0639. For TGCGTTAA, the “PBM E-score” value was -0.00864. In the case of AATATACA, the “PBM E-score” value is reported as 0.29. With ACCCACTC the “PBM E-score” value was 0.00249. CTACCAGC was tested, and the “PBM E-score” value was -0.212. AATCCGGT was tested, and the “PBM E-score” value was 0.258. For TTCCGCAA, the “PBM E-score” value was 0.166. With CGTTATAA the “PBM E-score” value was 0.135. AGAGTTAA was tested, and the “PBM E-score” value was 0.0656. CCCGGAAC was tested, and the “PBM E-score” value was 0.129. GTTTAAAA was tested, and the “PBM E-score” value was 0.19. With ATGCTAGA the “PBM E-score” value was 0.0093. ACAGATAT was tested, and the “PBM E-score” value was 0.0244. GACCGGAC was tested, and the “PBM E-score” value was 0.364. In the case of CCGAAAAA, the “PBM E-score” value is reported as 0.352. With ATGGCCGG the “PBM E-score” value was -0.0767. In the case of CATGTCCG, the “PBM E-score” value is reported as 0.382. GAGTTGTA was tested, and the “PBM E-score” value was 0.317. With GATACGGC the “PBM E-score” value was -0.104. In the case of AGCCTACT, the “PBM E-score” value is reported as -0.134. In the case of CACCGATA, the “PBM E-score” value is reported as 0.04. With GTACAAAC the “PBM E-score” value was 0.0652. With GCTCGGAC the “PBM E-score” value was 0.365. In the case of ATCGGAGA, the “PBM E-score” value is reported as 0.416. CAGTCGAC was tested, and the “PBM E-score” value was -0.0872. With ATATTTAC the “PBM E-score” value was 0.282. In the case of ATAATTAC, the “PBM E-score” value is reported as 0.283. With AGAATTGG the “PBM E-score” value was 0.13. In the case of AAACGGAC, the “PBM E-score” value is reported as 0.147. In the case of GGCTGGAC, the “PBM E-score” value is reported as -0.278. With CGACGGAA the “PBM E-score” value was 0.116. For CAATATTA, the “PBM E-score” value was 0.296. For AAGGAGTG, the “PBM E-score” value was -0.0821. With CCTCCGTA the “PBM E-score” value was 0.0232. AGCTCCAC was tested, and the “PBM E-score” value was -0.0851. With TACTCTCA the “PBM E-score” value was 0.0648. For ATAACGGC, the “PBM E-score” value was 0.00713. CGCGACAG was tested, and the “PBM E-score” value was -0.283. In the case of AAGCATAC, the “PBM E-score” value is reported as 0.164. ACTCCTGC was tested, and the “PBM E-score” value was 0.0597. GGGACTCA was tested, and the “PBM E-score” value was -0.288. CAGATGGG was tested, and the “PBM E-score” value was -0.192. In the case of AGAATTCA, the “PBM E-score” value is reported as 0.115. With GCCCGAAA the “PBM E-score” value was 0.111. For AATTCGGA, the “PBM E-score” value was 0.396. ATATCGGC was tested, and the “PBM E-score” value was -0.0245. In the case of TGCCTACA, the “PBM E-score” value is reported as -0.15. ATAAAATG was tested, and the “PBM E-score” value was 0.289. ACAAACAC was tested, and the “PBM E-score” value was 0.185. ACATTAAA was tested, and the “PBM E-score” value was 0.259. For GGAAGAGA, the “PBM E-score” value was 0.0239. With AAGCCTGA the “PBM E-score” value was -0.208. With CTCCGTAA the “PBM E-score” value was 0.328. With TATATAAA the “PBM E-score” value was 0.248. For GCTACTCA, the “PBM E-score” value was 0.0293. CGCCGGAG was tested, and the “PBM E-score” value was 0.391. In the case of CTTTCGTA, the “PBM E-score” value is reported as 0.0877. ACAAATAG was tested, and the “PBM E-score” value was 0.113. TAGAAGCA was tested, and the “PBM E-score” value was -0.0194. CATGTCTC was tested, and the “PBM E-score” value was -0.0334. With AATCGGAA the “PBM E-score” value was 0.38. With GCTCCGCA the “PBM E-score” value was 0.227. AAGTTGCG was tested, and the “PBM E-score” value was 0.108. In the case of CCTAAAGA, the “PBM E-score” value is reported as 0.0405. For ATATAAAT, the “PBM E-score” value was 0.325. For CCTCCGGC, the “PBM E-score” value was 0.106. In the case of GACCGGGA, the “PBM E-score” value is reported as -0.0471. For AATTCCCA, the “PBM E-score” value was 0.0113. ATGGAGTA was tested, and the “PBM E-score” value was 0.179. With ATATCGGA the “PBM E-score” value was 0.331. AACAATAT was tested, and the “PBM E-score” value was 0.331. In the case of ATAATTAT, the “PBM E-score” value is reported as 0.39. For ACTTCGGC, the “PBM E-score” value was 0.14. GACATCGC was tested, and the “PBM E-score” value was -0.0981. CCCCGGAG was tested, and the “PBM E-score” value was 0.454. For CGTAGCCC, the “PBM E-score” value was -0.274. For CGAGTAGA, the “PBM E-score” value was -0.0364. CGCTCAGC was tested, and the “PBM E-score” value was -0.105. For AACCGGCC, the “PBM E-score” value was -0.0986. GTCACAAC was tested, and the “PBM E-score” value was -0.0323. For AGTTTTAA, the “PBM E-score” value was 0.341. In the case of CCCGGAGA, the “PBM E-score” value is reported as 0.374.
